From PubChem BioAssay AID2562 (National Center for Advancing Translational Sciences (NCATS), 2010)
Records with an inconclusive call do not appear. The source made the active and inactive calls. Calls come from the whole dose curve; as a rule, active = well fitted curve in the direction sought with a large enough effect; inconclusive = small, poorly fitted or top-dose-only effect, or effect the other way, or another doubt; inactive = no such curve, though single readings can be large or run the other way.

target: Pyruvate kinase PKLR (Homo sapiens) (UniProt P30613); assay: Secondary LDH Assay for Activators of Human Reticulocyte Pyruvate Kinase: for Probe SAR; settings: purified hPK-R, LDH-coupled NADH fluorescence kinetic; series mostly up to 58.4 µM
Sequence (P30613 whole entry, looked up): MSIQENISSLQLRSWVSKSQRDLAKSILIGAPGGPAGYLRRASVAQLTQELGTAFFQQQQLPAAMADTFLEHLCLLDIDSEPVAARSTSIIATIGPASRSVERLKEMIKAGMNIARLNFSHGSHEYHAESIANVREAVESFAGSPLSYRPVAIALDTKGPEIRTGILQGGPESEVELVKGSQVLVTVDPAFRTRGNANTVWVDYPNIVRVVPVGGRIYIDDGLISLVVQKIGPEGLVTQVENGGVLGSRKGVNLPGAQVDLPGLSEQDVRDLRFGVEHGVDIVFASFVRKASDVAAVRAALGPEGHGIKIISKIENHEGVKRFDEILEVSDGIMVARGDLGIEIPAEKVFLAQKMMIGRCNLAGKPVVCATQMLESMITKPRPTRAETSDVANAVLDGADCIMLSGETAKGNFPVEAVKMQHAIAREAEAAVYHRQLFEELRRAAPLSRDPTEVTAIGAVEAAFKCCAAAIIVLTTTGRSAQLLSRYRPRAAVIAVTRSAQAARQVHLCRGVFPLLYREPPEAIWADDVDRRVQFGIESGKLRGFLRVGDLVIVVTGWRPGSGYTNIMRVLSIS
Source text: NIH Chemical Genomics Center [NCGC] Wael M. Rabeh, Lyudmila Nedyalkova and Hee-Wan Park [Structural Genomics Consortium, 100 College St. Toronto, Ontario, Canada] NCGC Assay Overview: Human pyruvate kinase reticulocyte (hPK-R) enzyme was supplied as a highly purified (>95% pure) preparation from Structural Genomics Consortium in Toronto (Ontario, Canada) and a secondary assay was used to evaluate compounds. This assay couples the formation of pyruvate from hPK-R using lactate dehydrogenase (LDH) and NADH. The depletion of NADH is followed in a fluorescent-based kinetic assay that follows the formation of pyruvate to lactate, as catalyzed LDH. Pyruvate kinase substrates, PEP and ADP, were present in the assay at 0.1 mM and 4 mM respectively. In this kinetic assay initial rates were determined by following the fluorescence of NADH depletion.
NCGC Assay Protocol Summary: Three uL of substrate mix (final concentration, 50 mM Tris-Cl pH 8.0, 200 mM KCl, 15 mM MgCl2, 0.1 mM PEP, 4.0 mM ADP, and 0.2 mM NADH) was dispensed into black-solid 1536 well plates. 23 nL of compounds were delivered by a pin tool and 1 uL of enzyme mix (final concentrations, 10 nM hPK-R and 1 uM of LDH) was added. Plates were immediately placed in ViewLux (Perkin Elmer) and NADH fluorescence was determined at 30 second exposure intervals for between 3 and 6 minutes. Data were normalized to the uninhibited and EC100 activation using known activators such as fructose-bis-phosphate.

Potency, inactive:
CC(=O)Nc1ccc(S(=O)(=O)Nc2ccc(C)c(C)c2)cc1
CC(=O)N1c2ccc(S(=O)(=O)Nc3ccc(C)c(C)c3)cc2CC1C (stereo not given)
Cc1ccc(N(C)S(=O)(=O)c2ccc3c(c2)CCC(=O)N3)cc1C
O=C1CCc2cc(S(=O)(=O)Nc3ccc(-c4ccccc4)cc3)ccc2N1
Cc1ccc2nc(-c3cccs3)c(Nc3ccccc3)n2c1
Cc1ccc(NS(=O)(=O)c2ccc3c(c2)CCCC(=O)N3)cc1C
Cc1nc(-c2ccc(S(=O)(=O)Nc3ccc(C)c(C)c3)s2)cs1
CCCCN1C(=O)c2ccccc2C1=O
COc1cccc(N2C(=O)c3ccccc3C2=O)n1
Cc1ccc(-c2nc3ccc(Cl)cn3c2Nc2ccccc2)o1
Cc1ccc(NS(=O)(=O)c2ccc3c(c2)CC(=O)N3C)cc1C
CC(=O)N1CCCc2cc(S(=O)(=O)Nc3ccc(C)c(C)c3)ccc21
COc1ccc(N2C(=O)c3ccccc3C2=O)cc1
O=C1CCc2cc(S(=O)(=O)Nc3cccc4ccccc34)ccc2N1
O=C1CCc2cc(S(=O)(=O)Nc3ccccc3F)ccc2N1
COc1ccccc1N1C(=O)c2ccccc2C1=O
O=C1CCc2cc(S(=O)(=O)Nc3cccc(Cl)c3)ccc2N1
O=C1CCc2cc(S(=O)(=O)Nc3ccccc3-c3ccccc3)ccc2N1
Cc1ccc(NS(=O)(=O)c2cc3c(cc2N2CCC2)NC(=O)CC3)cc1C
Cc1ccc(NS(=O)(=O)c2cc3c(cc2N(C)C)CCC(=O)N3)cc1C
O=S1(=O)N=C(Oc2cccc(Cl)c2)c2ccccc21
Cc1ccc(NS(=O)(=O)c2ccc3c(ccn3C)c2)cc1C
Cc1ccc(NS(=O)(=O)c2ccc(Cl)cc2)cc1C
O=S1(=O)N=C(Oc2ccccc2Cl)c2ccccc21
Cc1ccc(NS(=O)(=O)c2ccc3[nH]c(=O)[nH]c3c2)cc1C
O=S1(=O)N=C(Oc2ccc(Cl)cc2)c2ccccc21
O=C1c2ccccc2C(=O)N1c1cccc2cccnc12
CN(C)c1cccc(S(=O)(=O)N2CCN(S(=O)(=O)c3ccc4c(c3)OCCO4)CC2)c1
Cc1ccc(NS(=O)(=O)c2ccc3c(c2)N(C)CCO3)cc1C
Cc1cc(N2C(=O)c3ccccc3C2=O)no1
O=C1c2ccccc2C(=O)N1Cc1ccccc1
O=C1CCc2cc(S(=O)(=O)Nc3ccccn3)ccc2N1
Cc1ccc(NS(=O)(=O)c2cc3c(cc2F)NC(=O)CC3)cc1C
Cc1ccc(NS(=O)(=O)c2cc3c(cc2C)NC(=O)CO3)cc1C
O=C1CCc2cc(S(=O)(=O)Nc3ccc(F)cc3)ccc2N1
O=C1c2ccccc2C(=O)N1c1cncc2ccccc12
O=C1c2ccccc2C(=O)N1c1ccc(Cl)cc1
COc1ccc(NS(=O)(=O)c2ccc3c(c2)CCC(=O)N3)cc1
Cc1ccc(NC(=O)c2ccc3c(c2)CCC(=O)N3)cc1C
COc1ccc(Nc2c(-c3ccc(C)o3)nc3ccccn23)cc1
